The sample as a whole holds a higher share of hits than the screen did.
Pyk2 oligo antag: antagonists of human Pyk2 oligomerization. Q14289. Q293 cells, Pyk2 FERM NanoBiT luminescence; active compounds read low. z-score (the deposit names both 25 µM and 10 µM). hit rate 0.83% among 99,000. AID 1347419;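 active = Z-score of -3 or lower, scaled per plate to the spread of control and sample wells; inactive = z-score above -3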;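 note: negative z-score means lost luminescence so less FERM oligomerization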
Mac1 fbg inh: CD11b/CD18-fibrinogen binding inhibition; K562 CD11b/CD18 adhesion to fibrinogen, ATPlite luminescence; Mn2+ added to activate the integrin; inhibition, % at 10 µM; hit rate 0.54% among 93,000; AID 1497;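 active = primary inhibition of 50% or more at 10 µM, then 40% or more on retest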
hDAT+cocaine: modulates human dopamine transporter uptake under cocaine. Q01959. LLC-PK1 hDAT cells, [14C]-dopamine uptake with cocaine IC80; actives deviate in either direction. B-score at 10 µM. hit rate 1.3% among 110,000;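 active = Z score or B-score, a plate-position-corrected score, falls beyond the plate's 99.7% confidence bounds, in either direction; inactive = both scores lie inside the 99.7% bounds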;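 note: scored against the spread of the other compound wells on the same plate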
CD11b adhes enh: increases human CD11b/CD18 adhesion to fibrinogen; P05107+P11215; K562 CD11b/CD18 adhesion to fibrinogen, ATPlite luminescence; activation, % at 10 µM; hit rate 0.07% among 93,000; AID 1499;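 active = 10 µM primary screen giving 50% or more activity, confirmed by 40% or more on retest at that dose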
FAK inh: inhibitors of human focal adhesion kinase; inhibition, %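 (tested at 7 µM)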; Q05397; hit rate 0.84% among 97,000; biochemical FAK kinase activity assay; in the data active = inhibition above about 19%;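 note: 0% = DMSO and 100% = reference compound high control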
Target sequence (Q05397 whole entry, looked up): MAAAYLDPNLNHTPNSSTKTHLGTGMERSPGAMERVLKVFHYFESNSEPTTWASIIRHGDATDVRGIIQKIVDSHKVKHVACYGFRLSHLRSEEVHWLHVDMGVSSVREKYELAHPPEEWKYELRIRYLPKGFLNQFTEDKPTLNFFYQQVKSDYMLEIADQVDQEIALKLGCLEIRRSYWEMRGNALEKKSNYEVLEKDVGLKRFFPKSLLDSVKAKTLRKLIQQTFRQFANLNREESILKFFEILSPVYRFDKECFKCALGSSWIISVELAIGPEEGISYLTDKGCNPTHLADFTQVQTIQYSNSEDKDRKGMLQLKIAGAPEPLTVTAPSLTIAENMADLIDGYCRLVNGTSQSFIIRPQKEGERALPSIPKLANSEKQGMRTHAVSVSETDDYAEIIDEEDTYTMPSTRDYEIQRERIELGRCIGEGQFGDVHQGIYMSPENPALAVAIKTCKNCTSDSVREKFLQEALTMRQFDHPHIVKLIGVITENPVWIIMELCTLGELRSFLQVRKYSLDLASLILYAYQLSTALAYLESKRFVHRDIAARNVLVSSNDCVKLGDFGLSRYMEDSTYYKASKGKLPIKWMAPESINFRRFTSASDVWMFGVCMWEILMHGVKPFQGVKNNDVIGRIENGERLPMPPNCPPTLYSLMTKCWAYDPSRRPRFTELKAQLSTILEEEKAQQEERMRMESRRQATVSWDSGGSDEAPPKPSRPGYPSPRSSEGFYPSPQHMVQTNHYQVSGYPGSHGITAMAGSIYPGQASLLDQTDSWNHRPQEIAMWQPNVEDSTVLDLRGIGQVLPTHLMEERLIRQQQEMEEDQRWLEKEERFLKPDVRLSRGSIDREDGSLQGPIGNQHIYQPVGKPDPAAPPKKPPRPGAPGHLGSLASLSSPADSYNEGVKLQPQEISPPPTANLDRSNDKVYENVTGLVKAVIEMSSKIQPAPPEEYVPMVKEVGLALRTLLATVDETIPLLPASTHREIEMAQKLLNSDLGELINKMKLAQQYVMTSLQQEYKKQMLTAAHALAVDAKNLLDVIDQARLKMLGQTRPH
D1 allo mod: allosteric modulators of human D1 dopamine receptor. P21728. HEK293 D1, CRE-luciferase, dopamine EC30 potentiation; actives deviate in either direction. B-score at 10 µM. hit rate 5.9% among 58,000;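 active = luminescence count or its row- and column-corrected plate score outside the 99.7% band of the plate's sample wells, on either side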
* = called active by the depositor; / = not tested or not shown.

SMILES	Pyk2 oligo antag	Mac1 fbg inh	hDAT+cocaine	CD11b adhes enh	FAK inh	D1 allo mod
Cc1cc(/C=c2/sc3nc4ccccc4n3c2=O)c(C)n1-c1ccccn1	-0.33	40	-0.062	-7	5	-6.8*
Cc1ccc(N2C(=O)CC(Sc3nc4ccccc4o3)C2=O)cc1Cl (configuration not stated)	0.97	/	-7.2*	/	0	/
Cc1ccc2c(c1)-c1c(cnn1CC(=O)N1CCCN(Cc3ccccc3F)C1)CO2	/	-2	-0.37	0	/	-2.9*
COc1ccc(-c2[nH]c(-c3ccc(C(=O)O)cc3)nc2-c2ccccc2)cc1	-1.4	/	-2.4*	/	2	/
CCCn1c(=O)c(C(=O)NCc2ccccn2)c(O)c2ccccc21	-1.5	/	0.63	/	-1	3.9
COC(=O)/C(=C\Nc1ccc(Cl)c2ccccc12)c1ncc(C(F)(F)F)cc1Cl	-3.4*	2	0.44	1	-1	/
Cc1cc(C)c2c(=O)[nH]n(C3CC(C)N(C)CC3C)c2n1 (configuration not stated)	-0.24	-11	-0.042	-2	0	-1.9*
O=C(NCC(=O)N(CC1CCCO1)C1(C(=O)NC2CCCCC2)CCCCC1)c1ccccc1 (configuration not stated)	-0.18	-30	0.064	-4	-1	/
Oc1ccc(Nc2nc(NCC3CCCO3)c3ccccc3n2)cc1 (configuration not stated)	-0.79	0	0.99	-2	5	-2.9*
Cc1ccccc1NC(=O)c1sc2nc3c(c(-c4ccco4)c2c1N)CCC3	-0.38	14	0.78	3	-5	/
COCCn1c(SCc2nnc(-c3ccccc3)o2)nc2sc3c(c2c1=O)CCC3	0.02	5	0.79	-2	0	-5*
CC(=O)NC1C(=O)Nc2c(C)cc(C)cc21 (configuration not stated)	-0.02	-4	-0.86	0	2	/
O=c1[nH]c(=O)n(Cc2ccccc2)c2c1C(C(F)(F)F)(C(F)(F)F)N=C(c1ccco1)N2	-3.5*	/	1.4	/	-8	/
c1ccc2c(CCNc3ncnc4nc[nH]c34)cccc2c1	-1.9	/	-0.19	/	21*	/
O=C(c1cc2sccc2n1Cc1ccccc1)N1CCN(c2nc3ccccc3s2)CC1	-1.1	/	-0.002	/	-9	/
Cc1ccc(S(=O)(=O)N2CCCC2C(=O)OCc2ccco2)cc1 (configuration not stated)	1.5	18	-0.53	6	3	-1.5
Cc1cc2ccccc2c(=O)n1CC(=O)NCC(=O)N1CCN(c2cccc(Cl)c2)CC1	0.12	11	1.1	-4	6	-0.46
O=C(CSc1nc2ccccc2o1)Nc1nc2ccccc2s1	2	9	-1.6	83*	-6	0.4
O=C(Nc1ccc(NC(=O)C2CCCCC2)cn1)c1ccco1	0.25	5	0.75	-2	7	-3.2*
CCn1cc(C(=O)NC(=S)Nc2cccc(O)c2)cn1	-0.22	-3	-0.39	-2	-1	/
CC1CCN(c2ncnc3c2cnn3-c2ccccc2)CC1	/	4	-1.1	-2	3	-3*
CCOc1ccccc1NC(=O)Cn1nnc(C(=O)Nc2ccc(C)cc2)c1N	-1.2	-11	-1.4	1	-5	-5.3*
CCOc1ccc(NC(=O)C(C)SC(N)=O)cc1 (configuration not stated)	0.17	-4	-0.15	0	3	-2.6*
O=C(NC1CCCCC1)C(c1ccc2ncccc2c1)N(Cc1ccccc1)C(=O)c1cccs1 (configuration not stated)	-4*	-7	0.17	10	9	/
O=C(COc1ccc(-n2cnnn2)cc1)NC(=O)NCc1ccccc1	0.14	-10	0.25	1	-1	-4.4*
SMILES	Pyk2 oligo antag	Mac1 fbg inh	hDAT+cocaine	CD11b adhes enh	FAK inh	D1 allo mod
COc1ccc(/C=C2\CCc3ccccc3C2=O)cc1OC	-0.69	1	-1.2	-4	7	/
CCc1ccc(C(=O)N2CCN(c3ccc(F)cc3)CC2)s1	-0.11	-13	2*	2	0	-0.74
Cc1onc(-c2ccccc2Cl)c1C(=O)N1CCc2ccccc21	-1.1	-2	-0.63	-2	-5	-2.8*
O=C(O)CCC(=O)c1cccc2ccccc12	2.5	-4	0.012	-1	/	0.34
CC(=O)c1cccc(NC(=O)CSCc2ccccc2)c1	-0.89	-8	1.1	-4	-1	/
CSc1nc(-c2ccccc2)nc(SC)c1C(C)=O	0.61	2	-0.55	10	1	0.033
COC(=O)c1[nH]c2cc(C)ccc2c1NC(=O)CN1CCN(c2ccccc2OC)CC1	-0.69	-19	1.6	2	-2	0.14
Cc1nn(C(=O)c2ccc3c(c2)OCO3)c(N)c1-c1ccccc1	/	30	0.26	-6	5	-5.7*
COc1ccc(C2=Nn3c(nnc3-c3ccncc3)SC2)cc1	-1.9	-28	-0.17	-4	0	/
Cc1cc(C)c2nc(N3CCCC(C(=O)N4CCC(C(N)=O)CC4)C3)sc2c1 (configuration not stated)	-1.6	-2	0.65	-1	4	-4.1*
O=C1CCC(c2ccc(-n3ccnc3)cc2)=NN1	/	/	-0.44	/	/	/
O=C(CN(C(=O)CCC(=O)Nc1nccs1)c1ccc(F)c(Cl)c1)NCc1ccco1	-1	-2	-0.11	-10	/	0.29
OCCNc1ncnc2ccc(Br)cc12	-0.35	4	-0.61	-6	8	0.2
COc1ccc(C2C3=C(CCCC3=O)Nc3c(-c4ccccc4)c(C)nn32)cc1 (configuration not stated)	-2.2	-2	-0.13	-2	5	/
COc1cc(OC)cc(C(=O)N/N=C/c2ccc(OC)c(COc3ccc(F)cc3)c2)c1	-1.1	3	/	-3	6	/
Cc1c(C#N)c2ncnc(-c3ccccc3)c2n1-c1ccccc1	-0.75	4	0.11	-6	-2	0.92
CC(C)(C)CC(=O)Nc1nnc(C(F)(F)F)s1	-0.61	/	2.8*	/	-1	/
COC(=O)C(C)N1CCC(=O)c2ccccc2S1(=O)=O (configuration not stated)	/	/	-0.53	/	/	/
Cc1nc2sc(C(c3ccc(Br)cc3)N3CC(C)OC(C)C3)c(O)n2n1 (configuration not stated)	-1.5	-4	2.6*	-4	1	0.84
CN1CCN(c2ccc(Cl)cc2NC(=O)c2ccc(S(=O)(=O)N(C)C)cc2)CC1	0.95	-4	0.41	-1	-1	/
O=c1[nH]c2ccc(S(=O)(=O)Nc3ccc(-c4nnc5n4CCCCC5)cc3)cc2o1	-0.3	-15	-0.67	-1	1	-5*
O=C(Nc1ccc2c(c1)CCC2)c1ccc(Br)o1	-0.36	0	2.2*	-3	0	/
COC(=O)Nc1ccccc1C(=O)N1CCCCC1	0.67	12	-2.7*	-3	-3	-0.53
O=C(Nc1ccc2nc(-c3ccco3)[nH]c2c1)c1cccs1	-0.53	/	-0.85	/	-4	-2.9
O=C(CCN1CCc2ccccc2C1)Nc1ccc(F)cc1	-0.03	/	0.84	/	-6	0.93

Compound activity deposited in PubChem by several laboratories.
